# From PubChem BioAssay (NCI)
# This is part of a sample that, as a whole, favours compounds with a hit. Of some 83,000 tested, about 20% had one in any assay.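 Activity criterion: percent growth below 10, measured after cells in 96-well plates were exposed to a single compound concentration for 48 hours.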 Values without a mark were called inactive. Calls of active or inactive are those of the source.
# Tests used:
# Test in all cases: NCI-60 one-dose screen, 48 h (100 = growth as untreated, 0 = no growth, -100 = all killed)
# Conditions in all cases: 10 µM unless noted
# [1] = tested on: DU-145 prostate
# [2] = tested on: K-562 leukemia
# [3] = tested on: MALME-3M melanoma
# [4] = tested on: MDA-MB-231 breast
# [5] = tested on: RXF 393 renal
# [6] = tested on: SF-268 CNS
# [7] = tested on: SF-295 CNS
# [8] = tested on: SF-539 CNS
# [9] = tested on: M14 melanoma
SMILES,growth [1],growth [2],growth [3],growth [4],growth [5],growth [6],growth [7],growth [8],growth [9]
COc1cc(C2CC(c3c(C)[n+]([O-])c4ccccc4[n+]3[O-])=NN2)cc(OC)c1OC (stereo not given),112%,106%,112%,104%,-20.2% (active),112%,103%,124%,101%
O=C1NC(Cc2c[nH]c3ccccc23)C(=O)N1Cc1ccc(Cl)cc1 (stereo not given),116%,83.9%,105%,101%,116%,106%,82.3%,106%,110%
CC/C=C\C[C@H](O)C/C=C1/C(=O)C(Cl)=C[C@@H]1C/C=C\CCCC(=O)O,75.9%,3.74% (active),21.7%,43.5%,64.2%,55.9%,89.2%,66%,35.7%
Nc1nn2cc(-c3ccc(Cl)s3)nc2c2ccccc12,99%,85.3%,101%,68.9%,133%,94.1%,93.7%,81.7%,97%
CCC(c1cccc(Br)c1)C(C(=O)O)c1ccc(OC)cc1 (stereo not given),116%,77.6%,101%,111%,118%,105%,108%,104%,86.5%
C=C1C(=O)O[C@H]2[C@H]1CC/C(Cn1cc(-c3ccccc3C(F)(F)F)nn1)=C\CC[C@@]1(C)O[C@@H]21,-95.4% (active),-13% (active),-59.3% (active),-33.4% (active),-72.3% (active),-4.71% (active),58.8%,-74.9% (active),-79.1% (active)
COc1cc(C(=O)N2CCN(C(=O)c3ccco3)CC2)c(N)cc1OCc1ccccc1,115%,85.3%,107%,101%,89.9%,108%,115%,98.2%,102%
CCOC(=O)/C=C\C(=O)NC(N)=O,106%,94.4%,102%,103%,101%,106%,106%,108%,96.7%
NC(=O)c1ccc2c(c1)OCO2,108%,115%,98.3%,100%,94.5%,97.2%,96.5%,104%,101%
C#CCC1(c2ccc(F)c(F)c2)NS(=O)(=O)c2ccccc21 (stereo not given),107%,89.4%,93.7%,109%,114%,102%,105%,104%,107%
CCNc1nc(N2CC(=O)Nc3cc(OC)ccc32)c2ccccc2n1,-1.09% (active),6.9% (active),51%,12.7%,33.7%,14.8%,-5.23% (active),-4.78% (active),7.3% (active)
NC(=O)NNC(=O)c1ccccc1,115%,103%,110%,113%,113%,107%,106%,107%,107%
O=c1[nH]c(CN2CCN(c3ccccc3F)CC2)nc2sc3c(c12)CCC3,109%,109%,96.4%,96.3%,160%,121%,144%,98.6%,108%
CCOC(=O)CC/C(C)=N\Nc1ccc([N+](=O)[O-])cc1,88.6%,6.98% (active),104%,80.8%,97.5%,73.5%,60%,69.8%,29.3%
Cc1cc(C(=O)O)c(N)c(C)n1,110%,104%,109%,106%,121%,104%,111%,102%,102%
